Here are results for 4 molecules from PubChem BioAssay AID449750 (Broad Institute, 2010).

Molecules are shown by their SMILES. Out of some 2,100 compounds screened, about 1,400 (67%) were called active. How the calls were made is not given here. So high a share suggests a set chosen from earlier hits. This is one part of the list. Entries with a potency or affinity are not part of this list.

The assay in a line: non-covalent RecA intein splicing inhibitors, dose response, biochemical, cell-free, fluorescence, secondary screen (AID 449750). To be noted: series mostly up to 38 µM.
Consider `COCCn1c(N)c(C(=O)NCc2cccs2)c2nc3ccccc3nc21`, for which the result was inactive. For the molecule `CC1=NN(Cc2ccccc2)C(=O)/C1=C\c1ccc(N(C)C)cc1`, the call was inactive. `Cc1ccccc1NC1=C/C(=N\S(=O)(=O)c2cccs2)c2ccccc2C1=O`: the call was inactive. `Oc1ccc(N=Cc2ccc(-c3cccs3)s2)cc1`: the call was inactive.
